# Experimental data reported in PubChem BioAssay AID2284133 (EPA ToxCast).
# The source made the active and inactive calls. The calls were made as follows: active = hit-call score of the fitted dose curve at least 0.9, where 1 is the maximum; inactive = score below 0.9.
# Target: human MARK1 CAMK Kinase, MARK1 (gene 4139) (UniProt Q9P0L2)
# Experiment: ERF_FR_ENZ_hMARK1: Eurofins (ERF) Enzymatic Radiometric [Km ATP] KinaseProfiler LeadHunter Assay for human MARK1 CAMK Kinase
# Description: ERF_FR_ENZ_hMARK1 is a biochemical, single-readout assay that uses extracted gene-proteins in a cell-free assay. Measurements were taken 0.5 hour after chemical dosing in a 96-well plate. See MARK1 Human CAMK Kinase Enzymatic LANCE Assay [Km ATP], Cerep.ERF_FR_ENZ_hMARK1 is an assay component calculated from the ERF_FR_ENZ_hMARK1 assay. It is designed to measure enzyme activity using a type of enzyme reporter as detected by fluorescence intensity with LANCE technology.Data from the assay component ERF_FR_ENZ_hMARK1 was analyzed at the assay endpoint, ERF_FR_ENZ_hMARK1, in the positive analysis fitting direction relative to DMSO as the negative control and baseline of activity. Using a type of enzyme reporter, loss-of-signal activity can be used to understand changes in enzymatic activity as they relate to gene MARK1. To generalize the intended target to other relatable targets, this assay endpoint is annotated to the kinase intended target family, where the subfamily is serine/threonine kinase.
# […] is incubated with 50 mM Na-b-glycerophosphate pH 7.5, 0.1 mM EGTA, 30 uM […], 10 mM MgAcetate and [gamma-33P]-ATP (specific activity and concentration as required). The reaction is initiated by the […] addition of the Mg/ATP mix. After incubation for 40 minutes at room temperature, the reaction is stopped by the addition of phosphoric acid to a concentration of 0.5%. […]
# human MARK1 CAMK Kinase, MARK1 (gene 4139), sequence (Q9P0L2 whole entry, looked up): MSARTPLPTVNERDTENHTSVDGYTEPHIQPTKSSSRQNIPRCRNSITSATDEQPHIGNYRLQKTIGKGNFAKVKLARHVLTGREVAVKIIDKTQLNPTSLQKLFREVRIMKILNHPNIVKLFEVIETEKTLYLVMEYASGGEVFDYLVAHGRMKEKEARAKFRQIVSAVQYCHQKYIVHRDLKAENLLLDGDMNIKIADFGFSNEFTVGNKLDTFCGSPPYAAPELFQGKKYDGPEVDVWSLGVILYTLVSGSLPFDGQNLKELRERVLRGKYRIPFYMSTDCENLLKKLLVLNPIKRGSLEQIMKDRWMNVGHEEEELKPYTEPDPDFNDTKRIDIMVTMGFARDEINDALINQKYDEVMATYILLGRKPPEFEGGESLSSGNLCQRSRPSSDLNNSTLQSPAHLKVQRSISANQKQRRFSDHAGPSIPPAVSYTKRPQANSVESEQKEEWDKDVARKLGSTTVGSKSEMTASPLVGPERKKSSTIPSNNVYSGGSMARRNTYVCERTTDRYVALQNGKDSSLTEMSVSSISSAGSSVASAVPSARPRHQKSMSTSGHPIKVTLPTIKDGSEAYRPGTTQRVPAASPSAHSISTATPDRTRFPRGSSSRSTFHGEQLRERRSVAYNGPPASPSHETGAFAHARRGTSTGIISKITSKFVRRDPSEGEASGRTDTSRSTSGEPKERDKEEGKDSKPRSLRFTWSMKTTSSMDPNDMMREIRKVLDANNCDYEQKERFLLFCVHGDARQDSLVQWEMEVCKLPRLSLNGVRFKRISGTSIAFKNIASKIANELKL
row,SMILES,outcome
1,O=C(/C=C/c1ccc(O)cc1)CC(=O)/C=C/c1ccc(O)cc1,inactive
